In the supplement of paper PMC10849652:
Of roughly 8,800 targets only a part is listed; those with a hit were picked by preference. About 0.5% of all pairs of compound and target were hits.

Tests used:
Experiment in all cases: log2 fold change, soluble protein after heating vs DMSO (PISA); higher = thermal stabilisation; K562 lysate, 10 uM; active = over 0.2 and 3.5 SD of the protein, either way, in both replicates (recomputed)
[1] = compound: C#Cc1cccc(Nc2ncnc3cc(OCCOC)c(OCCOC)cc23)c1 [erlotinib]
In short: (§1)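 Soluble protein was defined as the supernatant remaining after 21,000xg for 90 min, following pooling of heated aliquots and adjustment to 0.5% NP-40 at 4°C. Before that, crude K562 extract at 1 mg/mL protein in PBS pH 7.4 with 1 mM MgCl2 was treated with 10 μM compound for 30 min and heated for 3 min across 48°C-58°C. Quantification used TMTpro 16plex LC-MS/MS with channel sums equalised, and values are log-two fold changes in thermal stability relative to solvent controls from duplicates.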

[2] = compound: C/C(=N\NC(=O)C1=CC(=CC=C1)S(=O)(=O)N2CCOCC2)/C3=C(C=CC(=C3)Cl)O
In short: as §1

[3] = compound: C1=CC(=CC=C1C2=NC3=C(N2)C=C(C=C3)C(=O)N)OC4=CC=C(C=C4)Cl
In short: as §1

[4] = compound: C1=CC2=C(C=CC(=C2)/C=C\3/C(=O)NC(=NCC4=CC=CS4)S3)N=C1
In short: as §1

[5] = compound: C1=CC2=NC=CN=C2C=C1/C=C/3\C(=O)NC(=O)S3
In short: as §1

[6] = compound: C1=CC=C(C=C1)C2=NC(=C(N2)C3=CC=NC=C3)C4=CC(=C(C=C4)Cl)O
In short: as §1

[7] = compound: C1=CC=C2C(=C1)C3=NNC4=CC=CC(=C43)C2=O
In short: as §1

[8] = compound: C1CCN(C1)C(=O)NC2=CC=CC(=C2)NC3=NC=C(C(=N3)NCCC4=CN=CN4)Br
In short: as §1

[9] = compound: C1CN(CCC1(CC2=CC=C(C=C2)Cl)N)C3=NC=NC4=C3C=CN4
In short: as §1

[10] = compound: C1COCCN1CCN2C3=CC=CC=C3N=C2NC(=O)C4=CC(=CC=C4)[N+](=O)[O-] [IRAK-1-4 Inhibitor I]
In short: as §1

[11] = compound: C=CC(=O)N1CCC[C@@H](n2nc(-c3ccc(Oc4ccccc4)cc3)c3c(N)ncnc32)C1 [ibrutinib]
In short: as §1

[12] = compound: CC(=O)c1cnc2ccc(-c3cc(Cl)c(O)c(Cl)c3)nc2c1N[C@H]1CC[C@H](CN(C)C)CC1
In short: as §1

[13] = compound: CC(C)(C)Cn1c(N)nc2ccc(-c3[nH]c(C(C)(C)C)nc3-c3ccc(F)cc3)nc21 [ralimetinib]
In short: as §1

[14] = compound: CC(C)(O)CC(=O)NCCn1ccc2ncnc(Nc3ccc(Oc4cccc(C(F)(F)F)c4)c(Cl)c3)c21
In short: as §1

[15] = compound: CC(C)C1=C2N=C(C=C(N2N=C1)NCC3=CC=CC=C3)NCCCCCCN
In short: as §1

[16] = compound: CC1=C(C(CC(=O)N1)C2=CC=C(C=C2)C(F)(F)F)C(=O)NC3=C(C=C4C(=C3)C=NN4)F
In short: as §1

[17] = compound: CC1=C(C2=C(C=C1)C(=O)C3=CC=CC=C3N2CCCN)C
In short: as §1

[18] = compound: CC1=C(C=C(C=C1)NC(=O)C2=CC(=CC=C2)C(C)(C)C#N)NC3=CC4=C(C=C3)N=CN(C4=O)C
In short: as §1

[19] = compound: CC1=C(C=C(C=C1)NC(=O)C2=CC(=CC=C2)N(C)C)NC(=O)C3=CC=C(C=C3)O
In short: as §1

[20] = compound: CC1=CC=C(C=C1)SC2=C3C=C(SC3=CN=C2)C(=O)N
In short: as §1

Measured: log2 fold change

VAMP2 (UniProt P63027)
UniProt P63027, sequence (P63027 whole entry, looked up): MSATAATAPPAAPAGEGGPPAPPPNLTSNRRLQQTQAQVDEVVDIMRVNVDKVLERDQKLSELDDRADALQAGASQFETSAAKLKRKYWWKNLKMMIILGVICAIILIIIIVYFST
inactive: [1] -0.083 | [2] 0.055 | [3] -0.024 | [4] -0.063 | [5] 0.063 | [6] -0.082 | [7] -0.037 | [8] 0.081 | [9] -0.009 | [10] -0.033 | [11] -0.039 | [12] -0.027 | [13] 0.002 | [14] -0.006 | [15] -0.036 | [16] -0.069 | [17] -0.01 | [18] -0.048 | [19] 0.047 | [20] 0.035

UTP3 (UniProt Q9NQZ2)
UniProt Q9NQZ2, sequence (Q9NQZ2 whole entry, looked up): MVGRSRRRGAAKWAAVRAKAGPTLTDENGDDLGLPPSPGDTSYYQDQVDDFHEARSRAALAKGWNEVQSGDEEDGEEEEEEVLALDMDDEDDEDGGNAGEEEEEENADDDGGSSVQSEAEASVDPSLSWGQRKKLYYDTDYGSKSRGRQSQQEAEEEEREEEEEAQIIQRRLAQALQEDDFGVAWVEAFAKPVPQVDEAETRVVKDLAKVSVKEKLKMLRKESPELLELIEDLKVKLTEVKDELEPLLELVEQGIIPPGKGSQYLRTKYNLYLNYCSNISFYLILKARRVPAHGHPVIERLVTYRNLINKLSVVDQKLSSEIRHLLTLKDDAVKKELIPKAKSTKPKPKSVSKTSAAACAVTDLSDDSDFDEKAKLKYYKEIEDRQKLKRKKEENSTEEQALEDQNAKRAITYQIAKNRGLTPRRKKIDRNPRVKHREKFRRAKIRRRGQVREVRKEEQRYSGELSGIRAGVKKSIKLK
inactive: [1] -0.051 | [2] -1.41 | [3] -0.088 | [4] -0.063 | [5] -0.039 | [6] -0.018 | [7] 0.021 | [8] -0.067 | [9] -0.09 | [10] -0.041 | [11] 0.053 | [12] 0.001 | [13] 0.055 | [14] -0.051 | [15] -0.058 | [16] 0.026 | [17] -0.123 | [18] -0.016 | [19] -0.023 | [20] -0.018

WDR3 (UniProt Q9UNX4)
UniProt Q9UNX4, sequence (Q9UNX4 whole entry, looked up): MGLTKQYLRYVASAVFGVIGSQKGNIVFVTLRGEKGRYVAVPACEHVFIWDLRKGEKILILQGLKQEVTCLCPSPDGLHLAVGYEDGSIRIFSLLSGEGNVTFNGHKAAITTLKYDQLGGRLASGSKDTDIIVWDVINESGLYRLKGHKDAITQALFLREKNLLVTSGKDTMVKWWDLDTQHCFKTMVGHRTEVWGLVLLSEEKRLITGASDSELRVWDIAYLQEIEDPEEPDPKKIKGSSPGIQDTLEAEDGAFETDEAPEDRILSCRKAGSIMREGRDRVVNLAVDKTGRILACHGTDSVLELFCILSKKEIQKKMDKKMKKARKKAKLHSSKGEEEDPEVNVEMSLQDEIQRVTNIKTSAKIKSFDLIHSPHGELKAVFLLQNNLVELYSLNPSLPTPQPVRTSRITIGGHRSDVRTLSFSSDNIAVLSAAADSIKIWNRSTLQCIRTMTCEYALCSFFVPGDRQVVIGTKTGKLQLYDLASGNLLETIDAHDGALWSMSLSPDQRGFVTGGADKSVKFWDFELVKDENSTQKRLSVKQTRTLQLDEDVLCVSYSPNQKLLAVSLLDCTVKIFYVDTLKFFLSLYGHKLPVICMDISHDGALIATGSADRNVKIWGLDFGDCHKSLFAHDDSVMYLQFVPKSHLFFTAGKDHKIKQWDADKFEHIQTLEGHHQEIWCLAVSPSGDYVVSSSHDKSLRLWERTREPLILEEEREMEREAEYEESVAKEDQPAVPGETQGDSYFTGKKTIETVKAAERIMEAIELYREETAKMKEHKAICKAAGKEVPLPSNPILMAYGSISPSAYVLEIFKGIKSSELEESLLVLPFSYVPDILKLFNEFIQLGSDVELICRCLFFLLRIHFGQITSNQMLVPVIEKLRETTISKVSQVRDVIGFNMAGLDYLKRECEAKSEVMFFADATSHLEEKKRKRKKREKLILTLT
inactive: [1] -0.036 | [2] -0.013 | [3] -0.044 | [4] -0.012 | [5] 0.027 | [6] -0.015 | [7] 0.026 | [8] 0.007 | [9] -0.04 | [10] -0.02 | [11] 0 | [12] 0.014 | [13] 0.021 | [14] 0.025 | [15] -0.033 | [16] 0.015 | [17] -0.032 | [18] -0.021 | [19] -0.001 | [20] 0.03

VRK2 (UniProt Q86Y07)
UniProt Q86Y07, sequence (Q86Y07 whole entry, looked up): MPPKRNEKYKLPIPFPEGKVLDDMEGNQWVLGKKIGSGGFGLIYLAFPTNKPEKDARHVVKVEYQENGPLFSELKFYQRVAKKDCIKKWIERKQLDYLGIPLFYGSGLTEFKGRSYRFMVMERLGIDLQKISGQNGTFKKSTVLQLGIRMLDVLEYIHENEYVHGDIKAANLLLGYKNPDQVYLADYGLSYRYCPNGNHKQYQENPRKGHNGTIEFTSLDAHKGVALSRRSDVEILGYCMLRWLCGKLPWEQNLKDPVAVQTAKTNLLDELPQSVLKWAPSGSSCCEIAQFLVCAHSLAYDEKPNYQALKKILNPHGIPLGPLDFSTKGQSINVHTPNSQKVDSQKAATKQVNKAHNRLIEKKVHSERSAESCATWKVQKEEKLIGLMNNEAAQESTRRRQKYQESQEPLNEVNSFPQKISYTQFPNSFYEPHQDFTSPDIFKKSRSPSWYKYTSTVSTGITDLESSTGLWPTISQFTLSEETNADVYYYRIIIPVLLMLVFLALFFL
inactive: [1] 0.04 | [2] 0.039 | [3] 0.113 | [4] -0.058 | [5] -0.056 | [6] 0 | [7] 0.064 | [8] 0.064 | [9] 0.196 | [10] 0.049 | [11] 0.049 | [12] 0.106 | [13] 0.155 | [14] -0.041 | [15] -0.037 | [16] -0.036 | [17] -0.026 | [18] -0.021 | [19] 0.023 | [20] 0.149

USE1 (UniProt Q9NZ43)
UniProt Q9NZ43, sequence (Q9NZ43 whole entry, looked up): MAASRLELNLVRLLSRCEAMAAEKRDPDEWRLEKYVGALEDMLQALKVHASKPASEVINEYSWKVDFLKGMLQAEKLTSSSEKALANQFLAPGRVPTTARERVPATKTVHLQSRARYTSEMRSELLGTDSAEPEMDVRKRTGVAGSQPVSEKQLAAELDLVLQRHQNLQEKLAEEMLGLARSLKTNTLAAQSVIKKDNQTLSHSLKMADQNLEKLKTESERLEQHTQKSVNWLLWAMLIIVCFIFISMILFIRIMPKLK
inactive: [1] 0.019 | [3] -0.026 | [4] -0.062 | [5] 0 | [6] -0.038 | [7] -0.06 | [8] 0.019 | [9] 0.025 | [10] 0.056 | [11] -0.039 | [12] -0.026 | [13] -0.095 | [14] -0.102 | [15] -0.086 | [16] 0.024 | [17] -0.025 | [18] -0.007 | [19] 0.007 | [20] 0.027
active: [2] 0.31

YME1L1 (UniProt Q96TA2)
UniProt Q96TA2, sequence (Q96TA2 whole entry, looked up): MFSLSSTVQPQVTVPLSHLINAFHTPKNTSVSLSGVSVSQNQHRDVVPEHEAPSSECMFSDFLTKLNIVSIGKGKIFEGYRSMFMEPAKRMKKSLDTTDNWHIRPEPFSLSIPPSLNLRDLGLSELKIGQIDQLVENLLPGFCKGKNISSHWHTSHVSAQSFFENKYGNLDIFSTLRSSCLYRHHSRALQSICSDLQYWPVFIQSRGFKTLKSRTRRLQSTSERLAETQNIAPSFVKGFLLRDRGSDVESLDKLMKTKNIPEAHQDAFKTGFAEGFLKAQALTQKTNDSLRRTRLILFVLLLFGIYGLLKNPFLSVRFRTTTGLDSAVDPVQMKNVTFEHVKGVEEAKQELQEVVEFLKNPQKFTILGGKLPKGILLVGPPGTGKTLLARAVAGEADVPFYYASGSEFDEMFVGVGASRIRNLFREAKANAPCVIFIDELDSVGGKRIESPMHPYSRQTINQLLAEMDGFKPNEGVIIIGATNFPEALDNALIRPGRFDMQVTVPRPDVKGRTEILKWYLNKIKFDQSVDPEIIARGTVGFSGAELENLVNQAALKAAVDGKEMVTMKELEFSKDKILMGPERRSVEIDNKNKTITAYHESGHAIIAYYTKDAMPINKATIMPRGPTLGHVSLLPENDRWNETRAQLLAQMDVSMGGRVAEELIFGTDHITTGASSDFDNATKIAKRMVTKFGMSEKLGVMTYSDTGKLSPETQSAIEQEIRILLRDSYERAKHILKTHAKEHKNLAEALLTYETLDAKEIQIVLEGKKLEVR
inactive: [1] 0.018 | [2] -0.136 | [3] -0.029 | [4] 0.026 | [5] 0.053 | [6] 0 | [7] 0.011 | [8] -0.006 | [9] 0.041 | [10] 0.033 | [11] -0.04 | [12] -0.008 | [13] -0.006 | [14] -0.043 | [15] 0 | [16] -0.04 | [17] 0.003 | [18] 0.005 | [19] 0.054 | [20] -0.087

WDR36 (UniProt Q8NI36)
UniProt Q8NI36, sequence (Q8NI36 whole entry, looked up): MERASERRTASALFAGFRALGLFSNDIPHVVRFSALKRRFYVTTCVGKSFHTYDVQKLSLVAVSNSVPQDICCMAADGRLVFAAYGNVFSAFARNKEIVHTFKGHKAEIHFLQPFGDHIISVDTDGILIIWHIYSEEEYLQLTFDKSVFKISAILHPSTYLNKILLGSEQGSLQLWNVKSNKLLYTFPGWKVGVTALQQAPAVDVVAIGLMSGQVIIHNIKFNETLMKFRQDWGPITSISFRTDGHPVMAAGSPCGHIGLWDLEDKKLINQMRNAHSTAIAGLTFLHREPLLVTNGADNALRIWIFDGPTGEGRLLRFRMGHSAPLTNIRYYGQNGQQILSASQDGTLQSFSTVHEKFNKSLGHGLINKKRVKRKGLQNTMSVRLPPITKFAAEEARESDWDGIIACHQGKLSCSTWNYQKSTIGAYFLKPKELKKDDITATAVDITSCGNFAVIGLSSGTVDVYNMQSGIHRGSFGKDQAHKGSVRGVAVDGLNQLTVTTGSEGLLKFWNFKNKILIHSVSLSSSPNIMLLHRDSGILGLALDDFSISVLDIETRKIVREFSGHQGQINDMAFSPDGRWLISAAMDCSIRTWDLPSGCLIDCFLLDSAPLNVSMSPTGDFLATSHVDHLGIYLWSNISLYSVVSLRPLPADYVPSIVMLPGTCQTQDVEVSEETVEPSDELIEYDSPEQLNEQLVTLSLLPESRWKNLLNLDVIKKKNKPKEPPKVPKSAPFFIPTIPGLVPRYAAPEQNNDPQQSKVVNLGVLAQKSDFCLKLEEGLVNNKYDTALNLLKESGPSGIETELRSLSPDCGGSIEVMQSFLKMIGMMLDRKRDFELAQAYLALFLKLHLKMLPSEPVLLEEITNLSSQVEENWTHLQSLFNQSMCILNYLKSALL
inactive: [1] 0 | [2] 0.02 | [3] -0.031 | [4] 0.027 | [5] -0.025 | [6] 0.017 | [7] 0.008 | [8] 0.014 | [9] 0.004 | [10] -0.049 | [11] -0.02 | [12] -0.01 | [13] 0.019 | [14] -0.004 | [15] 0.03 | [16] 0.048 | [17] 0 | [18] 0.019 | [19] 0.013 | [20] 0.033

VAV1 (UniProt P15498)
UniProt P15498, sequence (P15498 whole entry, looked up): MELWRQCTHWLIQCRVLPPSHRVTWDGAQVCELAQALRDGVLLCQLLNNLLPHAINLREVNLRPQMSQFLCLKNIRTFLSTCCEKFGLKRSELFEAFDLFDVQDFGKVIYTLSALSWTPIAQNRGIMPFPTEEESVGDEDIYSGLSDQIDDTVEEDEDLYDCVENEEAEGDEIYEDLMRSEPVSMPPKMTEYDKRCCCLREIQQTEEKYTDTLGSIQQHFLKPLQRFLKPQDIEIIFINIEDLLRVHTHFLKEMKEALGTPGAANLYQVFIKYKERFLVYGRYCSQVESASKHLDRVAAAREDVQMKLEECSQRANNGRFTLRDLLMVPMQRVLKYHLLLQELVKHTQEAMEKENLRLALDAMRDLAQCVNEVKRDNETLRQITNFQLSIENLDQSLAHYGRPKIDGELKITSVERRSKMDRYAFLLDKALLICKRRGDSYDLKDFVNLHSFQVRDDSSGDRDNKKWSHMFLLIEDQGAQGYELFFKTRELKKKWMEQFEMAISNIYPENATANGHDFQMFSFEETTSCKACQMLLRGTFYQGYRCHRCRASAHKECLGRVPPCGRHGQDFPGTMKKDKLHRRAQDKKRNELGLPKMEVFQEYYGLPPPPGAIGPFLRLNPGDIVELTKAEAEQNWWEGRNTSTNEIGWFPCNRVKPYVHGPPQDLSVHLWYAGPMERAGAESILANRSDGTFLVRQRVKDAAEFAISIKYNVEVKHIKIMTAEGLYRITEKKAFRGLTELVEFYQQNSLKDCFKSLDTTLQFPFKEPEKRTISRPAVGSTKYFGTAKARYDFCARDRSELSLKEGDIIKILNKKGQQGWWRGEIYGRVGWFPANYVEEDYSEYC
inactive: [1] 0.02 | [2] 0.081 | [3] -0.022 | [4] 0.001 | [5] -0.043 | [6] 0.037 | [7] -0.082 | [8] -0.004 | [9] -0.002 | [10] -0.009 | [11] -0.057 | [12] 0.054 | [13] 0.083 | [14] -0.042 | [15] 0.009 | [16] -0.004 | [17] -0.034 | [18] -0.078 | [19] 0.046 | [20] 0.082
